HT1080 IDH1KD tx – HT-1080 IDH1 knockdown cell toxicity (counter line); Potency, µM (highest dose often 46.1 µM), for inactives: at the top dose activity, negative = toxicity, hits mostly cytotoxic; HT-1080 IDH1 knockdown viability, ATP luminescence, 48 h; 2% of 360,000 active;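 note: potency is the fitted concentration of half-maximal effect; 0% = DMSO wells and -100% = cell-free medium wells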
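HT-1080-IDH1KD cells (IDH1 knocked down), 750/well in RPMI with 5% FBS, treated with compound 48 h at 37 degrees C. Viability by CellTiter-Glo luminescence, normalised to DMSO and no-cell wells; concentration-response curves classed.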
DT40 TDP1 CPT – growth inhibition of DT40 Tdp1-/-;hTDP1 cells with camptothecin (screen for TDP1 inhibitors) | Potency, µM (highest dose often 46.2 µM), without a hit: top-dose activity change, negative = growth inhibition, actives largely listed as inhibitors | chicken DT40 Tdp1-/-;hTDP1 cells + 20 nM CPT, ATP luminescence, 48 h | 12% of 420,000 active | AID 686979; note: potency is the fitted concentration of half-maximal effect; nearly all actives have a fitted effect of over 55% in size
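Chicken DT40 Tdp1-/- cells complemented with human TDP1, 400 cells/well, exposed to compounds plus 20 nM camptothecin for at least 48 h at 37 C; viability read as ATP content by CellTiter-Glo luminescence.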
DT40 TDP1 no CPT – qHTS for Inhibitors of human tyrosyl-DNA phosphodiesterase 1 (TDP1): qHTS in cells in absence of CPT | DT40 Tdp1-/- hTDP1 cells, no CPT, ATP luminescence, 48 h | Potency, µM (highest dose often 46.2 µM), for the others: at the highest dose activity change, negative = growth inhibition, usual class: inhibitors | 15% of 420,000 active | AID 686978, 2013; note: potency is the fitted concentration of half-maximal effect; nearly all actives have a fitted effect of over 55% in size
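Growth kinetics read by CellTiter-Glo luminescence after ≥48 hr at 37 °C. Cells: DT40 Tdp1-/- stably carrying human TDP1, 400 per well, compound exposure in the absence of CPT (DMSO vehicle).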
HT1080NT lethal – kills 2HG-producing HT-1080-NT fibrosarcoma cells; HT-1080-NT fibrosarcoma viability, CellTiter-Glo ATP luminescence, 48 h; Potency, µM (titrated, usually from 46.1 µM), without a hit: at the highest dose activity, negative = less viability, most hits filed as cytotoxic; 1.6% of 360,000 active; AID 686970;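 note: NT is the 2HG producing partner of a matched IDH1 knockdown line; potency is the fitted concentration of half-maximal effect; 0% = DMSO-treated cells and -100% = media-only wells without cells; nearly all actives have a fitted effect of over 55% in size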
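Read-out is CellTiter-Glo luminescence after 10 minutes at room temperature, following 48 hours' compound treatment of HT-1080-NT cells (750 cells/well, RPMI, 5% FBS, 37 degrees C).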
IL1B secr inh – inhibitors of inflammasome signaling (IL-1 beta secretion). THP-1 LPS/ATP IL-1B secretion, AlphaLISA, 16 h; stronger effect = lower value. activity change, % at 57.5 µM. 4.7% of 360,000 active. AID 743279; in the data active = activity change below about -50%; inconclusive = mostly about -30% to -49%
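Secreted IL-1B measured by AlphaLISA bead assay after 16 h compound exposure of THP-1 cells; compounds (final up to 57.5 uM) added 1 h before LPS (250 ng/mL) and ATP (1.25 mM) stimulation; lower signal means less secretion.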
An asterisk follows results filed as active; i = inactive; ? = inconclusive; · = not tested or not shown; [ ] = remark or other dose. Sampled rows, rich in hits. Any-hit rate of the full collection: about 19%. Unless noted, calls come from the whole dose curve; as a rule, active = well fitted curve in the direction sought with a large enough effect; inconclusive = small, poorly fitted or top-dose-only effect, or another doubt; inactive = no such curve, though single readings can be large; an effect the other way counts as inactive or inconclusive. Unless noted, % is set by controls: 0 for no effect and ±100 for the full control effect.

SMILES	HT1080 IDH1KD tx	DT40 TDP1 CPT	DT40 TDP1 no CPT	HT1080NT lethal	IL1B secr inh
CCC(=O)Oc1cc(C(C)(C)C)cc2cc(-c3nc(-c4ccc(OC)cc4OC)no3)c(=O)oc12	·	?	16.4µM*	·	·
Cc1ccc(NCc2nnc(SCC(=O)Nc3cccc(O)c3)n2CC2CCCO2)c(C)c1 (stereo unspecified)	-9.7%	?	?	0.6%	-51.2*
Cc1c(C)c2cc(Cl)c(O)c(CN3CCN(C)CC3)c2oc1=O	13.1%	-28.6%	-18.6%	?	-18.6
CN(CC(=O)Nc1ccc(Cl)cc1)C(=O)c1sccc1-c1ccccc1	-29.8%	20.6µM*	?	1.8%[9.24 µM]	-13.3
Cc1cc2c(cc1C)N(C(=O)CSC1=NCCS1)C(C)(C)c1ssc(=S)c1-2	?	?	?	-28.5%	-50.1*
N#Cc1ccc(S(=O)(=O)N2CCN(CN3C(=O)CC4(CCCC4)C3=O)CC2)cc1	-1.5%	-18.4%	-9.6%	11.8%	2.5
COc1ccccc1-c1ccnc(-n2ncc(C(=O)N3CCCCC3c3cccnc3)c2C)n1 (stereo unspecified)	·	12.6%[9.04 µM]	-12.7%	·	·
O=C(NC1=NCCS1)c1cc(-c2ccc(-c3ccccc3)cc2)nc2ccccc12	-24.4%	?	?	-7.9%	-10.7
COc1cccc(C(=O)N2CCN(c3nc4cc(C)cc(C)c4cc3C#N)CC2)c1	7.5%	23.1µM*	16.4µM*	8.5%	-21.8
Cc1ccc(NC(=O)NC(=O)CN2CCCC2c2ccc3c(c2)OCCO3)cc1C (stereo unspecified)	-7.1%	29.1µM*	?	6.8%[9.24 µM]	-13.0
CC1=C(/C=C/C(C)=C/C=C/C(C)=C\CO)C(C)(C)CCC1	·	18.4µM*	?	·	·
O=C1C=CC2(O[C@H](c3ccccc3)[C@@H](c3ccccc3)O2)[C@H](Sc2ccccc2O)C1	3.26µM*	0.461µM*	0.581µM*	4.61µM*	-116.8*
O=C(CSc1nc2[nH]ncc2c(=O)n1-c1ccc(Cl)c(Cl)c1)NCc1ccccc1Cl	?	?	?	?	-21.4
NC1=NC(=O)S/C1=C\c1ccc(F)cc1	?	-6.2%	-15.6%	23.1µM*	-7.5
CCOc1ccc(-c2cc(NC(=O)c3c(F)cccc3F)c(C(=O)OC)s2)cc1	·	-6.5%	-2.8%	·	·
COc1ccc(C(=O)/C=C/c2ccccc2OC)c(OC(=O)c2ccc([N+](=O)[O-])cc2)c1	9.2%	?	?	11.2%	-97.2*
C=C(CC[C@]12OC(C(=O)O)C(O)(C(=O)O)C(C(=O)O)(O1)C(OC(=O)/C=C/[C@@H](C)C[C@@H](C)CC)C2O)[C@@H](OC(C)=O)[C@H](C)Cc1ccccc1 (stereo partly specified)	·	8.91µM*	7.94µM*	·	·
CCCCNC(=O)CN1C(=O)NC(CCc2ccccc2)C1=O (stereo unspecified)	10.1%	-16.1%	0.0%	13.2%	11.7
COc1ccc2[nH]c3c(c2c1)CCN1C(=O)C(CC(=O)NCCC2=CCCCC2)C[C@H](C(=O)N2CCCCC2)[C@@]31CCc1ccccc1 (stereo partly specified)	5.1%	?	?	9.0%	6.5
Cc1cc(NC(=O)Cc2c(F)cccc2Cl)no1	-9.9%	14.6µM*	?	4.8%	2.8
O=C(O)CN1C(=O)C2C3CCC(C3)C2C1=O (stereo unspecified)	-2.2%	?	-13.4%	5.0%	-8.7
Oc1cc(-c2cccs2)cc2c1OCCN(Cc1cn[nH]c1-c1ccc(Cl)cc1)C2	·	18.4µM*	?	·	·
CCOC(=O)N1CCC(Nc2c(-c3ccccc3)c(=O)c2=O)CC1	13.3%	?	23.1µM*	-0.1%	5.5
COc1ccc(-c2cn[nH]c2-c2ccc(OCc3ccc([N+](=O)[O-])cc3)cc2O)cc1OC	-23.6%	?	20.6µM*	-22.0%	?
C=CCSC1=N/C(=C\c2cc(OCC)c(OC(C)=O)c([N+](=O)[O-])c2)C(=O)S1	5.8%	16.4µM*	?	-3.4%	18.8
SMILES	HT1080 IDH1KD tx	DT40 TDP1 CPT	DT40 TDP1 no CPT	HT1080NT lethal	IL1B secr inh
O=C(c1cn(Cc2ccccc2)nc1-c1ccc(Cl)cc1)N1CCN(c2ccccn2)CC1	-1.2%	?	?	-12.9%	-10.8
CN1CCC(=NNc2ncnc3sc4c(c23)CCCC4)CC1	-11.9%	16.4µM*	20.6µM*	-2.7%	-7.1
Cc1ccc(NC(=O)C2CCN(c3ncnc4sc(C)c(C)c34)CC2)cc1S(=O)(=O)N(C)C	-18.9%	13µM*	9.2µM*	-6.5%	-9.8
COc1ccc(/C(C)=N/Nc2nc3ccccc3nc2C)cc1OC	?	?	?	-18.6%	8.4
Cc1nccc(-c2cc(-c3ccc(Cl)cc3Cl)no2)n1	9.3%	1.4%	-6.3%	13.3%	-3.3
COc1ccc(N2CCN(C(=O)CCNS(=O)(=O)c3ccc(Br)s3)CC2)cc1	-2.1%[9.24 µM]	13µM*	?	-3.1%	-2.7
COc1ccc(OC)c(Nc2nc3ccc(C)cc3n3cnnc23)c1	14.4%	16.4µM*	?	8.2%	16.0
Cc1ccc(-c2nn(-c3ccccc3)cc2C(=O)N2CCN(c3ccccn3)CC2)cc1	?	?	29.1µM*	?	?
O=C(c1cc(-c2ccccn2)nc2c(Cl)cccc12)N1CCN(S(=O)(=O)c2ccccc2)CC1	-3.3%	?	20.6µM*	-2.6%	-21.5
CCOC(=O)COc1c(Cl)cc(/C=C2\N=C(C)OC2=O)cc1OC	3.6%	?	?	0.5%	4.8
O=C(NCCCN1CCOCC1)c1ccc(CSCc2cccc(Cl)c2)o1	-7.1%	?	?	-10.7%	-13.0
Cc1nc(Cl)c(C(=O)NCc2ccccc2)c(C)c1[N+](=O)[O-]	16.9%	-3.2%	-2.2%	-0.5%	19.6
CCN(CC)CCOc1ccc2nc(N(C)C)sc2c1	4.2%	?	?	0.5%	20.9
CCCOc1c(Cl)cc(C(=O)NC)cc1OC	23.3%	-1.4%	-1.3%	-2.3%	-7.0
COc1cc(C(=O)N2CCCN(c3nc4cc(C)ccc4cc3C#N)CC2)cc(OC)c1OC	0.3%	20.6µM*	?	-8.0%	36.3
CCc1ccc(N(C(=O)c2ccco2)C(C(=O)NC2CCCC2)c2ccco2)cc1 (stereo unspecified)	-18.2%	?	16.4µM*	-20.4%	?
CCCCCCn1c(=O)[nH]c2c(c1=O)CCC2	-1.5%	11.4%	1.5%	-2.0%	-1.1
NNC(=O)COc1ccc2oc3c(c2c1)CCCC3	-4.5%	-3.4%	-4.3%	-6.1%	2.0
